PubChem BioAssay (NCI)
The panel holds about 79,000 compounds, 15% with a hit somewhere; the sample as a whole holds those more often. Calls of active or inactive are those of the source. Cut-off read from the data, not from the text of the source: active = growth inhibition above about 70%; inactive = the rest.

Experiment: NCI Yeast Anticancer Drug Screen. Data for the CLN2oe strain (AID 163);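 note: 0% = growth of vehicle-only control cultures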
Conditions: S. cerevisiae CLN2oe strain, active compounds read high
Method: Growth inhibition of yeast strains with defined genetic alterations is measured as a screen for potential anti-cancer activity. Selected strains with alterations in DNA damage repair or cell cycle control were exposed to compounds and growth inhibition was measured relative to vehicle treated controls. The strain used in this assay is CLN2oe

Measured: growth inhibition

COC(=O)C1CCCCC1C(=O)Nc1ccccc1 (stereo not given)
inactive: at 1.2 µM -3% | at 3.7 µM -1% | at 11.0 µM -4% | at 33.0 µM -3% | at 100.0 µM -1%

CC1(c2ccccc2)O[C@@H]2C[C@H]3[C@@H]4CCC5=CC(=O)C=C[C@]5(C)[C@@]4(F)[C@@H](O)C[C@]3(C)[C@]2(C(=O)CO)O1 (stereo not given in full)
active: at 100.0 µM 98%
inactive: at 1.2 µM -5% | at 3.7 µM -11% | at 11.0 µM -4% | at 33.0 µM 53%

O=C1Nc2ccc(Br)cc2C1=Nc1ccc(Cl)cc1
inactive: at 1.2 µM 2% | at 3.7 µM 1% | at 11.0 µM 20% | at 33.0 µM 24% | at 100.0 µM 52%

COC(=O)/C(C#N)=C\NC(=S)C(N)=S
inactive: at 1.2 µM 21% | at 3.7 µM 40%
active: at 11.0 µM 96% | at 33.0 µM 100% | at 100.0 µM 98%

COC(=O)C(=O)c1c(-c2ccc(Cl)c(Cl)c2)[nH]c2[nH]n(-c3ccccc3)c(=O)c2c1=O
inactive: at 1.2 µM -6% | at 3.7 µM -13% | at 11.0 µM 64% | at 33.0 µM 64% | at 100.0 µM 58%

OC(Cc1cccc2ccccc12)CN1CCC(c2ccccc2)CC1 (stereo not given)
active: at 3.7 µM 74% | at 11.0 µM 86% | at 33.0 µM 94% | at 100.0 µM 97%
inactive: at 1.2 µM 63%

COc1ccc(C(OCC2OC(n3cnc4c(=O)n(Cc5ccccc5[N+](=O)[O-])nnc43)C(O)C2O)(c2ccccc2)c2ccc(OC)cc2)cc1 (stereo not given)
inactive: at 1.2 µM 9% | at 3.7 µM -4% | at 11.0 µM -7% | at 33.0 µM 11% | at 100.0 µM -3%

c1ccc([P+](CCN2Cc3ccccc3C2)(c2ccccc2)c2ccccc2)cc1
active: at 100.0 µM 93%
inactive: at 1.2 µM 19% | at 3.7 µM 11% | at 11.0 µM 29% | at 33.0 µM 50%
